Sampled rows, rich in hits. Any-hit rate of the full collection: about 2.4%.
TGFb inhibitor: inhibitors of TGF-b signaling | HepG2 CAGA-GFP TGF-b/SMAD3 reporter, GFP fluorescence, 18 h; TGF-beta stimulated, 500 pg/mL final | Potency, µM (titrated, usually from 46.1 µM), inactives show at the top dose activity, negative = inhibition, usual class: inhibitors | actives 1.2% (n = 410,000); further: on the % scale 0 is the no-effect control and ±100 the full control effect; nearly all actives have a fitted effect of over 65% in size
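GFP signal (ex488/em500-530) from TGF-beta-stimulated HEPG2 CAGA-GFP cells, 500 pg/mL final, 18 h at 37 degrees C in DMEM plus 1% FBS, normalized to unstimulated and DMSO-stimulated controls.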
HepG2 tox: counter-screen for TGF-b inhibitors: cytotoxicity in HepG2 cells; HepG2 CAGA-GFP viability, ATP luminescence, 18 h; Potency, µM (top dose mostly 46.1 µM), without a hit: at the top dose activity change, negative = cytotoxicity, hits mostly cytotoxic; actives 0.76% (n = 410,000); AID 588856
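CellTiter-Glo luminescence gave cytotoxicity after 18 hours at 37 degrees C. The cells were HepG2 CAGA-GFP in 1% FBS DMEM, stimulated with 500 pg/mL TGF-beta after compound addition. %Activity was normalised to no-cell wells (complete cell-killing) and DMSO (no toxicity), and curves were fitted and classified.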
Apoferritin bind: binds horse apoferritin like a general anesthetic; apoferritin/1-aminoanthracene competitive binding, fluorescence; Potency, µM (doses to about 77.5 µM), for the others: top-dose activity change, negative = displacement, usual class: inhibitors; P02791; AID 485281; actives 0.074% (n = 350,000); further: on the % scale 0 is the no-effect control and ±100 the full control effect; nearly all actives have a fitted effect of over 20% in size
Target sequence (P02791 2-175 limits assumed): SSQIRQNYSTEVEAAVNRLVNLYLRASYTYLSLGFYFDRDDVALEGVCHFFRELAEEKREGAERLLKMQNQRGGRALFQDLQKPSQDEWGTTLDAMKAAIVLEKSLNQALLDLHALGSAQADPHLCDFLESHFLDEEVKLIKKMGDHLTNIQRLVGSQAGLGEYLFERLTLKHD
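Horse-spleen apoferritin (10 uM) was mixed with 50% saturated 1-aminoanthracene in PBS, exposed to compounds for 10 min at room temperature, and read for fluorescence (ex 380 nm, em 535 nm). Competitive displacement was fitted with a four-parameter Hill equation.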
ATXN2 expr inh: ATXN2 expression inhibition; Potency, µM (top dose mostly 57 µM), for inactives: at the top dose activity change, negative = inhibition, hits mostly inhibitors; actives 0.72% (n = 360,000); AID 1745845; HEK-293 ATXN2-luciferase reporter, luminescence, 24 h; further: on the % scale 0 is the no-effect control and ±100 the full control effect; nearly all actives have a fitted effect of over 55% in size
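qHTS (up to 57 uM final) was run with 24 h compound exposure of reporter cells at 37 °C. Each well was multiplexed: SteadyGlo luminescence measured ATXN2-luciferase expression after a fluorogenic Gly-Phe-AFC viability readout (25 uM final).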
ATXN viability: cell viability loss in ATXN counter-screen. actives 0.49% (n = 400,000). Potency, µM (highest dose often 56.7 µM), hits mostly cytotoxic. S2 cells (HEK-293 line with an ATXN2-luciferase reporter) viability, CellTiter-Fluor protease fluorescence, 24 h; further: nearly all actives have a fitted effect of over 40% in size
An asterisk follows results filed as active; i = inactive; ? = inconclusive; / = no result given; [ ] = dose if it differs, or a comment. The call rests on the fitted dose curve; in most records, active means well fitted curve in the direction sought with a large enough effect; inconclusive means small, poorly fitted or top-dose-only effect, or another doubt; inactive means no such curve, though single readings can be large; an effect the other way counts as inactive or inconclusive. Potency means the concentration at half of the fitted maximal effect.

SMILES	TGFb inhibitor	HepG2 tox	Apoferritin bind	ATXN2 expr inh	ATXN viability
COc1ccccc1N1CCN(Cc2ccc(O)c3ncccc23)CC1	?	-57.2%	-19.0%	3.55µM*	?
C/C(Cn1nnc([N+](=O)[O-])n1)=N\NC(=O)c1ccc(O)cc1O	?	-31.9%	-9.7%	?	i
Cc1cccc(CNC(=O)CCCN2C(=O)COc3ccc(C)cc32)c1	/	-42.9%	-12.9%	/	/
O=C(CCN1C(=O)C2C3C=CC(C4CC34)C2C1=O)Oc1ccc(Br)cc1 (stereo not given)	1.3%	1.7%	-5.1%	6.4%	i
COc1cc(/C=C2\SC(=O)N(c3ccccc3Cl)C2=O)cc([N+](=O)[O-])c1O	-18.8%	-16.2%	17.8µM*	-0.3%	?
Cc1ccc(-n2cc(CNCCCn3cccn3)c(-c3cccc(C)c3)n2)cc1	?	-98.9%	-5.2%	31.6µM*	/
CCc1ccc(NC(=O)Cc2ccc(OC)cc2)cc1	/	/	-11.3%	/	/
O=c1c2ccccc2nnn1Cc1ccccc1	0.5%	-0.1%	?	21.1%	i
O=Nc1ccc(NOC(=O)c2ccccc2Br)cc1	-4.5%	-3.4%	-16.7%	7.7%	i
COc1cc(/C=C/CN2CCOc3ccc(C(O)c4cccnc4)cc3C2)ccc1O (stereo not given)	/	/	/	/	i
CC(C)c1nnc(NC(=O)c2nc(S(=O)(=O)Cc3ccc(F)cc3)ncc2Cl)s1	?	-70.6%	-1.3%	-7.1%	?
Cc1ccc(OCC(=O)N/N=C\c2ccc(C)o2)c([N+](=O)[O-])c1	26.9%	3.7%	-12.2%	7.1%	i
O=C(CCl)Nc1cc(-c2ccccc2)nn1-c1ccccc1	?	-111.2%	-12.8%	?	31.6µM*
O=C(Nc1cc(S(=O)(=O)N2CCCCC2)ccc1Cl)c1ccccc1NS(=O)(=O)c1ccc(F)cc1	3.55µM*	-29.0%	-2.2%	?	?
Cc1cc(NC(=O)CCS(=O)(=O)c2ccc3c(c2)NC(=O)C(C)S3)ccc1Br (stereo not given)	11.2µM*	-66.3%	-20.3%	/	i
CCOC(=O)NC1CCc2cc(OC)c(OC)c(OC)c2-c2ccc(SC)c(=O)cc21 (stereo not given)	0.0%	11.6%	/	-2.6%	?
CCOc1cc(CNC(=O)c2ccc3c(c2)nc2n3CCCCC2)ccc1OC	-0.9%	-14.0%	42.2%	/	/
Cc1cc(NC(=O)C2CCCN(S(=O)(=O)c3ccc(Br)s3)C2)ccc1Br (stereo not given)	?	-17.1%	7.6%	8.2%	i
C[N+]1(CC(=O)c2ccc(Cl)c(Cl)c2)CCOCC1	-16.9%	-25.7%	/	/	/
OC(COc1cccc2ccccc12)CN1CCN(c2ccc(Cl)cc2)CC1 (stereo not given)	15.8µM*	-93.8%	-7.5%	/	?
COc1ccc(S(=O)(=O)NC(=O)C2(C)CCN2C(=O)CCC2CCCC2)cc1OC (stereo not given)	-7.1%	-2.7%	/	8.1%	i
CCCN1CCN(c2ncnc3sc(C(=O)Nc4ccc(OC(F)(F)F)cc4)c(C)c23)CC1	22.4µM*	-112.4%	?	/	/
CCc1ccc(C2c3[nH]c4ccccc4c3CCN2C(=O)CN2CCN(CC)CC2)cc1 (stereo not given)	?	12.6µM*	-20.6%	?	25.1µM*
COc1ccc(CCN2C(=O)CSC2=S)cc1OC	?	-57.7%	4.2%	?	22.4µM*
Cc1cc(/C=N/n2c(COc3ccccc3)nc3ccccc3c2=O)c(O)c([N+](=O)[O-])c1	15.8µM*	-18.7%	5.9%	?	?
SMILES	TGFb inhibitor	HepG2 tox	Apoferritin bind	ATXN2 expr inh	ATXN viability
Cc1cc(Nc2cccc(F)c2)nc(NCc2ccccc2)n1	?	-79.9%	?	?	?
O=C1NCCN1C(=O)C12CC3CC(CC(C3)C1)C2	-15.1%	-25.4%	14.1µM*	4.1%	i
CCCCC(=O)O[C@]1(C(=O)CO)[C@@H](C)C[C@H]2[C@@H]3CCC4=CC(=O)C=C[C@]4(C)[C@@]3(F)[C@@H](O)C[C@@]21C	/	/	/	2.7%	i
O=c1c(Cl)c(N/N=C/c2ccc(Cl)cc2)cnn1-c1ccccc1	?	14.1µM*	-4.6%	/	?
COc1ccc(-c2nc3ccc(C)cn3c2Cc2cccc(Cl)c2)cc1OC	-13.7%	-27.6%	/	-36.0%	/
Cc1ccc(OCC(=O)N/N=C/c2ccc([N+](=O)[O-])o2)cc1	10µM*	10µM*	-11.1%	?	?
CN1/C(=C\C=[N+](C)c2ccccc2)C(C)(C)c2ccccc21	-26.5%	-35.0%	-22.3%	7.08µM*	11.2µM*
Cc1ccccc1C(=O)NCCc1csc(-c2ccc(C(F)(F)F)cc2)n1	0.0%	-1.3%	?	/	/
COc1cc(/C=N/N=C(N)N)ccc1OCc1ccc(Cl)cc1	?	10µM*	?	?	i
CCOc1ccccc1NS(=O)(=O)c1ccc(-c2cnc(C3CC3)o2)cc1	4.47µM*	-31.5%	-14.9%	/	i
Clc1cccc(-c2nc(-c3ccccn3)no2)c1	?	-36.4%	?	12.6µM*	i
O=C(CCSCc1cnn(-c2ccccc2)c1-n1cccc1)NCc1ccc(Cl)cc1	15.8µM*	-27.2%	-1.3%	/	/
Cc1oc(-c2ccccc2NC(=O)C2CCCO2)nc1CNC(=O)c1[nH]c2c(C)ccc(C)c2c1C (stereo not given)	/	/	/	/	i
C=C1C=C(C(F)F)n2ncc(C(=O)NCc3ccccc3OC)c2N1	0.0%	-1.0%	/	/	/
CC(C)C[C@H]1CN([C@@H](CC(C)C)CN2CCCC2CN2C(=S)NC[C@@H]2Cc2ccc(O)cc2)C(=S)N1CCc1ccccc1 (stereo not given in full)	?	-1.5%	/	-24.0%	?
CC1Cc2ccccc2N1S(=O)(=O)c1cccc(C(=O)NCc2ccccn2)c1 (stereo not given)	?	20µM*	/	/	i
Cc1sc2ccccc2[n+]1Cc1ccccc1	?	-3.7%	/	/	/
Cc1oc(-c2ccc3c(c2)OCCO3)cc1C(=O)O	4.5%	-56.9%	-10.4%	7.08µM*	?
C=CC(=O)N1C/C(=C/c2ccccc2)C(=O)/C(=C\c2ccccc2)C1	2.24µM*	1.78µM*	/	6.7µM*	9.47µM*
CCOc1ccc(C2=C(C(C)=O)Sc3nnc(C)n3N2C(C)=O)cc1	7.94µM*	-57.9%	-13.6%	/	/
